For experiment [1], the system named is MKL-1. Description: qHTS assay to identify novel small-molecules to repurpose for Merkel cell carcinoma treatment (AID 1296009). Also: nearly all actives have a fitted effect of over 60% in size. Particulars: MCC and control cell lines, CellTiter-Glo viability, 72 h; series mostly up to 46 µM. In short, it runs like this:
(§1)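 Cells exposed to NPC (8-point) and MIPE (11-point) compound dilutions for 72 hr at 37 degree celsius; viability read by CellTiter-Glo luminescence, normalized to no-cell and DMSO in-plate controls.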
(Quantitative high-throughput screening tests each substance at several concentrations.)

Experiment [2] deals with MKL-2. Described as above. The following applies: MCC and control cell lines, CellTiter-Glo viability, 72 h; series mostly up to 46 µM. In short, it runs like this:
as §1
A general note: Cellular ATP, detected with luciferase, serves as a proxy for viable cell number.

Experiment [3] deals with UISO. Described as above. Particulars: MCC and control cell lines, CellTiter-Glo viability, 72 h; series mostly up to 46 µM. The essentials: as §1
For experiment [4], the system named is WaGa. The experiment is described as above. The following applies: MCC and control cell lines, CellTiter-Glo viability, 72 h; series mostly up to 46 µM. The essentials: as §1
Experiment [5] concerns C33A. Description: Primary qHTS to identify gynecologic anti-cancer compounds using libraries of approved drugs and bioactive compounds (AID 1345084). Also: nearly all actives have a fitted effect of over 55% in size. Particulars: Gynecologic cancer cell panel viability, ATPlite luminescence, 48 h; series mostly up to 57.5 µM. In short, it runs like this:
(§2)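 Cell viability after 48 h drug treatment, ATPlite luminescence readout; five doses.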

For experiment [6], the system named is CAOV3. The description is as above. Particulars: Gynecologic cancer cell panel viability, ATPlite luminescence, 48 h; series mostly up to 57.5 µM. In short, it runs like this: as §2
Experiment [7] concerns CASKI. Described as above. Particulars: Gynecologic cancer cell panel viability, ATPlite luminescence, 48 h; series mostly up to 57.5 µM. The essentials: as §2
In experiment [8] the test system is Es-2. The experiment is described as above. The following applies: Gynecologic cancer cell panel viability, ATPlite luminescence, 48 h; series mostly up to 57.5 µM. The essentials: as §2
The test system of experiment [9] is HeLa. Described as above. The following applies: Gynecologic cancer cell panel viability, ATPlite luminescence, 48 h; series mostly up to 57.5 µM. The essentials: as §2
Experiment [10] relates to Hek293T. The experiment is described as above. The following applies: Gynecologic cancer cell panel viability, ATPlite luminescence, 48 h, control line for the selectivity index; series mostly up to 57.5 µM. The essentials: as §2
For experiment [11], the system named is JEG-3. The experiment is described as above. The following applies: Gynecologic cancer cell panel viability, ATPlite luminescence, 48 h; series mostly up to 57.5 µM. The essentials:
as §2

Experiment [12] relates to OV90. Described as above. Particulars: Gynecologic cancer cell panel viability, ATPlite luminescence, 48 h; series mostly up to 57.5 µM. The essentials:
as §2

The test system of experiment [13] is PA-1. The experiment is described as above. The following applies: Gynecologic cancer cell panel viability, ATPlite luminescence, 48 h; series mostly up to 57.5 µM. The essentials:
as §2

In experiment [14] the test system is SKOV3. The description is as above. Particulars: Gynecologic cancer cell panel viability, ATPlite luminescence, 48 h; series mostly up to 57.5 µM. In short, it runs like this: as §2
Experiment [15] has as its system Tov-21-G. The experiment is described as above. Particulars: Gynecologic cancer cell panel viability, ATPlite luminescence, 48 h; series mostly up to 57.5 µM. The essentials: as §2
Experiment [16] concerns Tov112D. The experiment is described as above. Particulars: Gynecologic cancer cell panel viability, ATPlite luminescence, 48 h; series mostly up to 57.5 µM. The essentials:
as §2

Experiment [17] deals with astro. Description: Drug repurposing screens with cells derived from glioblastoma tumor samples (AID 1345199). Also: nearly all actives have a fitted effect of over 40% in size. Particulars: viability, ATP luminescence, 48 h; series mostly up to 45.9 µM. The essentials: (§3)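 Four patient lines of CD133+ GBM neurospheres were screened at several concentrations; hits were retested in those lines plus three slower-growing GBM lines, using 48-hour treatment and ATP-based viability.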

Assay in experiment [18]: as above
Particulars: GBM patient neurospheres viability, ATP luminescence, 48 h. In short, it runs like this: as §3

Where [19] appears, read: at 45.9 µM (top of the series), tumour line B.
Where [20] appears, read: at 45.9 µM (top of the series), tumour line D.
Setting [21] is: at 46.1 µM (top of the series), tumour line C.
The mark [22] stands for this setting: at 20 µM (top of the series), tumour line C.

The structures appear in SMILES notation. Where “and” joins values, the source holds several entries; their conditions need not be identical. Equal entries are not always repeated. Results filed as inconclusive are left out. A number with no mark means an inactive call. Calls of active or inactive are those of the source. Calls follow the shape of the dose curve; as a rule, active = well fitted curve in the direction sought with a large enough effect; inconclusive = small, poorly fitted or top-dose-only effect, or another doubt; inactive = no such curve, though single readings can be large; an effect the other way counts as inactive or inconclusive. Non-standard residues stand in square brackets, D forms with d. Residues, ends and D or L forms follow the SMILES beside them. *: point of attachment. Sta = CC(C)C[C@H](N)[C@@H](O)CC(=O)O; Isovaleryl = CC(C)CC(=O)*
% is scaled to controls: 0 for no effect and ±100 for the full control effect; potency is read from the fitted curve at half-maximal effect.

As for `NC(=O)Cc1cccc(C(=O)c2ccccc2)c1N`, the Potency result in experiment [1], in experiment [2], in experiment [3], in experiment [4], in [5] and in [6] was “inactive” each time. For the same molecule, the Potency entry in experiment [7], in experiment [8], in [9], in experiment [10], in experiment [11] and in experiment [12] was “inactive” each time. Further, the Potency entry in [13], in experiment [14], in [15], in experiment [16] and in [17] was “inactive” throughout.
With `O=C(O)c1cccc(-c2noc(-c3ccccc3F)n2)c1`, the Potency result in [1], in [2], in experiment [3] and in [4] was “inactive” each time. The Potency in experiment [5] was 11.2 µM (active) and 12.6 µM (active); in experiment [6], 10 µM (active) and 11.2 µM (active); in [7], 11.2 µM (active) and 14.1 µM (active); in [8], 3.16 µM (active) and 6.31 µM (active); in [9], 7.08 µM (active) and 10 µM (active); in experiment [10] it was 4.47 µM (active) and 7.08 µM (active). The Potency was 7.94 µM (active) and 11.2 µM (active) in experiment [11]; 12600 nM (active) in experiment [12]; 3.55 µM (active) and 7.94 µM (active) in experiment [13]; 10 µM (active) and 12.6 µM (active) in [14]; 5.01 µM (active) and 8.91 µM (active) in experiment [15]; 7.94 µM (active) and 10 µM (active) in experiment [16]. The Potency in [17] was 2510 nM (active).
Consider `CC(=O)NC[C@H]1CN(c2ccc(N3CCOCC3)c(F)c2)C(=O)O1`, for which the Potency result in experiment [1], in [2], in experiment [3], in experiment [4], in experiment [5] and in [6] was “inactive” in each case. Also, the Potency entry in [7], in [8], in experiment [9], in [10], in [11] and in experiment [12] was “inactive” throughout. Also, the Potency entry in experiment [13], in experiment [14], in experiment [16] and in [17] was “inactive” each time. The activity, negative = cell killing in [18] (setting [19]) is -14.6%; in [18] (setting [20]), -26.2%; in experiment [18] (setting [21]), 15.8%.
Turning to `CC(C)CC(=O)N[C@H](C(=O)N[C@H](C(=O)N[C@@H](CC(C)C)[C@@H](O)CC(=O)N[C@@H](C)C(=O)N[C@@H](CC(C)C)[C@@H](O)CC(=O)O)C(C)C)C(C)C` (Isovaleryl-VV[Sta]A[Sta]-OH), the Potency result in [1], in [2], in experiment [3], in [4], in [5] and in experiment [6] was “inactive” in each case. Moreover, the Potency entry in [7], in [8], in experiment [9], in experiment [10], in experiment [11] and in experiment [12] was “inactive” in each case. Also, the Potency result in experiment [13], in [15], in experiment [16] and in experiment [17] was “inactive” each time. Besides, the activity, negative = cell killing in [18] (setting [19]) was -11.5%; in experiment [18] (setting [20]), -9.71%; in experiment [18] (at 46 µM (top of the series), tumour line A), -22.1%; in experiment [18] (setting [21]), -23.6%.
Turning to `O=P(O)(O)C(O)(Cn1ccnc1)P(=O)(O)O`, the Potency result in [1], in [2], in [3], in experiment [4] and in experiment [17] was “inactive” each time.
For `Cc1cc(C2CCCCC2)n(O)c(=O)c1`, the Potency in experiment [1] is 2.11 µM (active) and 10.5 µM (active); in experiment [2], 1.88 µM (active) and 11.8 µM (active); in experiment [3], 2.66 µM (active) and 13.2 µM (active); in [4], 1.88 µM (active) and 11.8 µM (active); in [5], 15.8 µM (active); in experiment [6] it was 15.8 µM (active). Further, the Potency in experiment [8] is 14.1 µM (active); in [10], 7.08 µM (active); in experiment [13], 2 µM (active); in [14] it was 10 µM (active); in experiment [16] it was 7.08 µM (active). Also, the Potency result in experiment [7] and in [9] was “inactive” in each case.
As to `CN(C)CCCC1(c2ccc(F)cc2)OCc2cc(C#N)ccc21` (stereo not drawn), the Potency entry in experiment [1], in [2], in experiment [3], in experiment [4], in experiment [5] and in experiment [6] was “inactive” in each case. Further, the Potency result in [8], in [9], in [10], in experiment [11], in experiment [13] and in [14] was “inactive” throughout. The Potency result in experiment [15] and in experiment [16] was “inactive” each time.
`COc1cc2c(N3CCN(C(=O)Nc4ccc(OC(C)C)cc4)CC3)ncnc2cc1OCCCN1CCCCC1`: the Potency entry in experiment [1], in [2], in experiment [3], in [4], in experiment [5] and in experiment [7] was “inactive” in each case. Further, the Potency result in [8], in experiment [9], in experiment [10], in [11], in experiment [12] and in experiment [13] was “inactive” throughout. Also, the Potency entry in [14], in experiment [15] and in experiment [16] was “inactive” in each case.
Turning to `CC[C@]1(O)C[C@H]2CN(CCc3c([nH]c4ccccc34)[C@@](C(=O)OC)(c3cc4c(cc3OC)N(C=O)[C@H]3[C@@](O)(C(=O)OC)[C@H](OC(C)=O)[C@]5(CC)C=CCN6CC[C@]43[C@@H]65)C2)C1`, the Potency in experiment [1] is 9.3 nM (active) and 33.5 nM (active); in experiment [2] it was 11.9 nM (active); in [3] it was 3 nM (active) and 21.1 nM (active); in [4], 3.3 nM (active) and 26.6 nM (active); in experiment [5] it was 0.631 µM (active); in experiment [8], 0.891 µM (active). Further, the Potency is 891 nM (active) in experiment [9]; 1780 nM (active) in experiment [12]; 0.199 µM (active) in experiment [13]; 0.178 µM (active) in experiment [16]; 20 nM (active) in [18] (tumour line A). The Potency entry in experiment [6] is “inactive”. In [18] (setting [20]), the activity, negative = cell killing is -44.9%.
For the molecule `Cc1cccc(CN2CCN(C(c3ccccc3)c3ccc(Cl)cc3)CC2)c1` (stereo not drawn), the Potency entry in experiment [1], in experiment [2], in experiment [3], in experiment [4], in experiment [5] and in experiment [6] was “inactive” throughout. For the same molecule, the Potency entry in [7], in experiment [8], in [9], in [10], in experiment [11] and in [13] was “inactive” in each case. Also, the Potency entry in experiment [14], in [15], in [16] and in experiment [17] was “inactive” each time. Also, the activity, negative = cell killing in experiment [18] (setting [22]) was -7.92%. In [18] (tumour line A), the Potency was 5620 nM (active).
Turning to `Cn1c(NCCN(CCO)CCCc2ccc([N+](=O)[O-])cc2)cc(=O)n(C)c1=O`, the Potency result in experiment [1], in experiment [2], in experiment [3], in [4], in experiment [5] and in [6] was “inactive” each time. Moreover, the Potency result in experiment [7], in experiment [8], in [9], in experiment [10], in experiment [11] and in [12] was “inactive” in each case. Moreover, the Potency result in [13], in experiment [15], in experiment [16] and in experiment [17] was “inactive” throughout. Besides, the activity, negative = cell killing is -18.9% in experiment [18] (setting [19]), -12.5% in experiment [18] (setting [20]) and -1.17% in experiment [18] (setting [21]). For the same molecule, the Potency in experiment [18] (tumour line A) is 7080 nM (active).
On to `CN(C)CCc1c[nH]c2ccc(Cn3cncn3)cc12`, for which the Potency result in experiment [1], in [2], in experiment [3], in experiment [4] and in experiment [17] was “inactive” each time. Also, the activity, negative = cell killing in experiment [18] (setting [19]) was -9.89%; in experiment [18] (setting [20]), -20.8%; in [18] (setting [21]), -16%.
For `CCOc1cc(CC(=O)N[C@@H](CC(C)C)c2ccccc2N2CCCCC2)ccc1C(=O)O`, the Potency entry in [1], in experiment [2], in [3], in experiment [4] and in experiment [17] was “inactive” throughout. Moreover, the activity, negative = cell killing in experiment [18] (setting [22]) is -12%; in experiment [18] (at 21.2 µM (top of the series), tumour line B), -4.95%; in [18] (at 21.2 µM (top of the series), tumour line D), -25.3%; in experiment [18] (at 21.3 µM (top of the series), tumour line A), -13.6%.

Values taken from PubChem BioAssay (NCATS).
